# The campaign covered roughly 53,000 sequences. About 3,700 (7%) were called active.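 The calls were made as follows: active = gene knockdowns whose robust z-score for IL-1 alpha signal is at least 2 or at most -2, so actives lie on both sides; inactive = the rest.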 This excerpt belongs to a sample that is enriched for actives.
# Assay: Components of the Cytosolic LPS Sensing Pathway: Gene Identification via Genome-wide siRNA Screen;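 also: robust z of the log signal after scaling to non-targeting control siRNA wells of the plate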
# Settings: RAW264.7 macrophages, IL-1a HTRF, actives lie on both sides, screened at 100 nM (by protocol), cells primed 5 h with Pam3CSK4 first
# How it was run: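 RAW264.7 mouse macrophages reverse-transfected with single siRNAs (100 nM final) for 48h, primed with Pam3CSK4 for 5 hours, then transfected with LipidA for 24 hour. Supernatant IL-1a read by HTRF; values normalized to negative-control median, log-transformed robust z-scores.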
row,Sequence,z-score
1,GGACAGCUCUCAGAAUUCUTT against Ctse,-1.13 (inactive)
2,CGAUUGAUGAAUCUGGUUCTT against Racgap1,-0.31 (inactive)
3,GGCUGAAUAAAAUAAGUGUTT against Adra1a,-1.1 (inactive)
4,GCCUCUUUAUAAUAUAAGGTT against Pcgf6,-0.687 (inactive)
5,GGGAAAGCAUCGUAGACUCTT against Eid2,0.0738 (inactive)
6,GGAUAACCUUGAGUAGGUGTT against Olfr906,0.484 (inactive)
7,GGAUAUUGUCUUUGUAGAATT against Kap,-0.565 (inactive)
8,GGUCUUGGAGUUGCUAAUUTT against Med4,2.63 (active)
9,CGCACAGAGAAUAAGGGAATT against Tcta,0.843 (inactive)
10,GGUUACGUGUUUGUAUCUATT against Higd1a,-0.395 (inactive)
11,GCAGUUAUCCGUAUUUAAATT against Ctnnbl1,1.18 (inactive)
12,GGCAAAAUUAGCAUCAAAGTT against Slc22a3,0.577 (inactive)
13,CCAGUAUGAGAACUACGAUTT against Loxl1,-0.345 (inactive)
14,CCGAGAGGUUUAAGGUCUCTT against Nsg1,1.18 (inactive)
15,GUGCUUUCGUGUUUUUCAATT against Klrb1b,-0.388 (inactive)
16,GGUUUGCAAUAAUUUUCCCTT against Cyp2c66,-0.0991 (inactive)
17,CCUUCCUUACCUACGUGAGTT against Nup88,1.71 (inactive)
18,CCCAUAUUAAUUAUGGCGUTT against Hadha,-0.189 (inactive)
19,CGGCUUGGACAGAUUUAUCTT against Rer1,0.0516 (inactive)
20,GUGGCUGACAAGUUUAUCATT against Cyp2c66,-0.132 (inactive)
21,GCAUUUCCUAUAAUCGUUGTT against Olfr360,0.371 (inactive)
22,GGUAUGUAGGAAUUACAGUTT against AI606181,2.49 (active)
23,GGGCAUAUGAGAUUUAUUATT against Trappc2,-0.423 (inactive)

row,Sequence,z-score
1,GGUAGAGACCGCAUAGAAATT against Aqp8,2 (inactive)
2,GGAAUGCAAUGACAAAUGATT against Kank3,0.198 (inactive)
3,CGAGAGUCUAACCAAGUACTT against Arhgdib,-1.89 (inactive)
4,GCAUGACUCUCAGGUCAAGTT against Lman2,1.54 (inactive)
5,GCAGGACUUACAUGAGAAUTT against Fam13c,0.534 (inactive)
6,GGAGCAUGUAGAGGUUUACTT against Txnrd2,2.44 (active)
7,GCUGAGUGAAUCCACGUACTT against Mzb1,-2.65 (active)
8,GCAUCAGAGGGAUUUCACUTT against Slc35d3,-2.68 (active)
9,ACCCUCACCUCGCAUGACUTT against Pcbd2,-1.57 (inactive)
10,GGGACACCAAGUUUUCCAUTT against Paqr7,1.63 (inactive)
11,GCUGCUGUGACUUAGAUAATT against Cds2,-0.668 (inactive)
12,GGAUUCGUUCAGCUAAGGGTT against Olfr1023,1.29 (inactive)
13,GCGAUUUGUGGUUCUCAUATT against Rnf103,-0.559 (inactive)
14,GGACAGAAUACGUGAGGAGTT against Septin5,-0.427 (inactive)
15,GCUACUCAGUCUUUACUAUTT against Telo2,-2.14 (active)
16,GGUUCUUAUCUCUAUUCAGTT against Olfr1270,0.432 (inactive)
17,GCUAGAGUCCAUAAACAAUTT against Olfr1148,-0.0654 (inactive)
18,CCGUUUCUAUCGAGUGAAATT against Celf2,0.581 (inactive)
19,GGACUUUGGUUUUUGUAAGTT against Vasn,-1.72 (inactive)
20,CCGACCUGAAGACCUUACATT against Tmem18,-0.501 (inactive)
21,GCGAAUGAUAUGUAUCAGATT against Pik3r1,0.647 (inactive)
22,CCGGAGGUUCCAACAAACUTT against Dlx1,-0.591 (inactive)
23,GGUGAAGUCACUAAUCUUUTT against Prpf19,1.12 (inactive)

row,Sequence,z-score
1,GGAAAUCAGAAGAAGAACATT against Hars,2.67 (active)
2,GCCAGCUAAAGAAGUCUAUTT against Gpr17,2.81 (active)
3,GGACUUCAACAAGACCAUCTT against Proser2,1.55 (inactive)
4,GCAACUUUAAUGACAGCGUTT against Moxd1,-0.211 (inactive)
5,GGCAAAUUCGAAAUAGACATT against Evx2,0.227 (inactive)
6,GCAGCUCUGCGGAAGCUUUTT against Olfr1350,-0.505 (inactive)
7,CCUUGGUGGUCUGAAAUAATT against Cyp4a31,-0.159 (inactive)
8,GGGUCAACUACUCACACUGTT against Crhr2,0.78 (inactive)
9,GCCCUGUACCUUUUAGCUUTT against Olfr704,-0.306 (inactive)
10,GCCAAAAAGUGUGUGUUGGTT against Olfr731,0.0799 (inactive)
11,GGUGGUUUUCAGCAAGUACTT against Pde9a,-0.514 (inactive)
12,GAACACCCUGCCGACCAAATT against Tmsb10,-0.242 (inactive)
13,GGUUCUUUCGACUUCCUGCTT against Ccbe1,-0.166 (inactive)
14,CCCAACAACCAACUAUUUUTT against Kcna1,3.36 (active)
15,GGGCCAAGGAACCUAUUUGTT against Ltbr,0.58 (inactive)
16,AAGGUCGUUUACAUGAACATT against Fbxw20,1.19 (inactive)
17,GGAAAAUGAGAUCAUGCCCTT against Sdf4,-0.488 (inactive)
18,GGCGGACAGAAAUUAUAGATT against Tnpo3,3.19 (active)
19,CCAAUCCAAACGAAGUUAATT against Rgs9,-0.977 (inactive)
20,GGUCGUGAUAUUAUUGGGUTT against Ddx47,2.91 (active)
21,GGUAAUUAAAACCAUGGAGTT against Rex1bd,-0.0412 (inactive)
22,CAGAUCCAUCUCUUAAUGGTT against Olfr204,0.383 (inactive)

# — PubChem BioAssay AID1508600 (Functional Genomics Laboratory (NCATS/FGL), 2020)
